These results are taken from PubChem BioAssay AID1076 (NMMLSC, 2008).

A short description of the experiment: LNCaP cell loss by flow event count, confirmation, cytotoxicity control for prostate differentiation activator project, single point (AID 1076).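 Note: counts scatter-gated live cells after medium removal discards detached dead cells.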 The conditions noted are these: flow cytometry event count, 4 d, event count, at 10 µM, stronger effect = lower value. For orientation: Flow cytometry measures light scatter and fluorescence of single cells or particles in a stream.
As for `COc1ccc2cc3cc(C(=O)Nc4ccccc4N4CCN(C)CC4)oc3nc2c1`, the cell event count is 334.

The compound `Cc1ccc(NC(=O)N2CCCN(Cc3ccc(F)cc3)C2)cc1C` registered a cell event count of 142. Regarding `CCOC(=O)N1CCC(NC(=O)c2cc3c(-c4ccccc4F)nn(C)c3s2)CC1`, the cell event count was found to be 148.

As for `Cc1cc(=O)n2nc(N3CCCC(C(=O)NCc4ccco4)C3)sc2n1` (stereo not drawn), the cell event count came out at 102. For `Cc1nc2ncnn2c(C)c1CCC(=O)NCCCN1CCN(c2cccc(Cl)c2)CC1` the value was 148; for `CCOC(=O)C1=C(O)CCn2c1nc1ccccc12`, 257.

Compound `C=CCn1c(=N)n(CC(O)COc2ccccc2OC)c2ccccc21` (stereo not drawn) came in with a cell event count of 94. For the compound `COc1ccc2c(c1)CCc1c(C(=O)Nc3cc(C)n(Cc4ccc(Cl)cc4)n3)noc1-2`, the cell event count was 406. For `CCc1nnc(NC(=O)CSc2nc3ccccc3s2)s1` the value was 142; for `COc1ccc(S(=O)(=O)CCC(=O)O)cc1`, 47.

Compound `COc1ccccc1NC(=O)c1nc[nH]c1C(=O)Nc1ccccc1OC` yielded a cell event count of 257. As for `CC(C)(O)c1cn(-c2nonc2N)nn1`, the figure is 106; as for `O=c1cc(-c2ccccc2)[nH]c2ccccc12`, 76; as for `COc1ccccc1N1CCN(c2nc3ccccc3nc2C(C#N)C(=O)OC(C)C)CC1` (stereo not drawn), 252. The compound `CC1CCCCN1CCNC(=O)c1ccc2c(=O)n(CCc3ccccc3)c(=O)[nH]c2c1` (stereo not drawn) showed a cell event count of 184. For `Cc1oc(-c2cccc(Cl)c2)nc1CN1CCCC(C(=O)NCCCN2CCOCC2)C1` (stereo not drawn) the value was 220; for `Cc1cc(=O)c2ccccc2[nH]1`, 91.

With `CCn1c(=O)cc(OCC(=O)NCCCN2CCN(c3cccc(Cl)c3)CC2)c2ccccc21`, the cell event count was 307.

In the case of `CCc1ccc(-c2nc(CN3CCC(C(=O)N4CCN(c5ccccn5)CC4)CC3)c(C)o2)cc1`, the cell event count amounted to 212.

`CCOC(=O)c1ccc(NC(=O)Nc2ccc3c4c(cccc24)C(=O)N3CC)cc1`: the cell event count is 254. As for `COc1ccc(-c2noc(CCC(=O)NCCCN3CCC(C)CC3)n2)cc1`, the figure is 136; as for `COc1ccc(CC(=O)Nc2ccc(-c3nnc(-c4ccc(C)cc4)o3)cc2)cc1`, 112; as for `Cn1c(C(=O)NCCN2CCN(c3ccccc3F)CC2)cc2c(=O)n(C)c3ccccc3c21`, 194. As for `Cc1cc(NC(=O)CSc2nnc(Cn3c(=O)sc4ccccc43)n2-c2ccccc2C)no1`, the cell event count was found to be 121. The compound `Cc1ccc2c(c1)-c1c(cnn1CC(=O)Nc1ccccc1N1CCN(C)CC1)CO2` registered a cell event count of 142. For `CCOC(=O)N1CCN(C(=O)C2CCCN(Cc3nc(-c4ccc(Cl)cc4)oc3C)C2)CC1` (stereo not drawn) the value was 126; for `Cc1nnc(NCc2n[nH]c(=O)c3ccccc23)c2ccccc12`, 219; for `CCC(=O)N(Cc1ccco1)c1nc(-c2cc(OC)ccc2OC)cs1`, 158. Compound `Cc1ccc(S(=O)(=O)NCCCCC(NC(=O)OC(C)(C)C)C(=O)O)cc1` (stereo not drawn) (tested in a mixture with another compound) came in with a cell event count of 138. Consider `CS(=O)(=O)c1nc(-c2cccs2)cc(C(F)(F)F)n1`, for which the cell event count came out at 61.

Compound `COc1cccc(-c2cc(C(=O)N3CCCc4ccccc43)no2)c1` had a cell event count of 336.

Consider `CCOc1ccc(-c2cc(C(=O)NCCCN3CCN(CC)CC3)c3ccccc3n2)cc1`, for which the cell event count amounted to 156.

For the compound `Cc1ccccc1-c1nc(CN2CCC(C(=O)N3CCN(c4ccccn4)CC3)CC2)c(C)o1`, the cell event count was 190. As for `Cn1c(=O)cc(SCC(=O)NCCCN2CCN(c3ccccc3F)CC2)c2ccccc21`, the figure is 210. As to `COc1ccc2c(c1OC)C(=O)N(C(C)C(=O)O)C2=O` (stereo not drawn), the cell event count was found to be 53.5. Regarding `Cc1oc(-c2ccc(Cl)cc2)nc1CN1CCCC(C(=O)NCCCN2CCOCC2)C1` (stereo not drawn), the cell event count was determined as 182. As to `CCN1CCN(c2ncc(C(=O)Nc3cc(Cl)c(OC)cc3OC)c3ccccc23)CC1`, the cell event count was determined as 301. In the case of `CN(C)c1ccc(CNC2CC(C)(C)NC(C)(C)C2)cc1`, the cell event count was found to be 186.
